# Assay results as given in PubChem BioAssay (Tox21).
# Where “and” joins values, the source holds several entries; their conditions need not be identical. Equal values may be shown once. Inconclusive results are not listed. A number with no mark means an inactive call. Calls of active or inactive are those of the source. Calls follow the shape of the dose curve; as a rule, active = well fitted curve in the direction sought with a large enough effect in the repeat runs; inconclusive = weak or mixed curves; inactive = no such curve, though single readings can be large; an effect the other way counts as inactive or inconclusive. Non-standard residues stand in square brackets, D forms with d. Residues, ends and D or L forms follow the SMILES beside them. Orn = NCCC[C@H](N)C(=O)O
# Assays:
# [1] = molecular target: Nuclear receptor subfamily 1 group I member 2 (Rattus norvegicus) (UniProt Q9R1A7); test: Rat pregnane X receptor (rPXR) activation by small molecules, qHTS assay (AID 1346983); conditions: rPXR luciferase reporter cells, One-Glo luminescence, 24 h; max activation: hits give high values; also: % is scaled to controls: 0 for no effect and ±100 for the full control effect; nearly all actives have a fitted effect of over 20% in size
# Outline: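 Luminescent readout (One-Glo luciferase, 30 min room temperature) followed 24 hr compound treatment at 37 C of rPXR cells plated 2,000 per well and preincubated 5hr; qHTS format with compounds delivered in DMSO.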
# [2] = molecular target: Nuclear receptor subfamily 1 group I member 2 (Homo sapiens) (UniProt O75469); test: Human pregnane X receptor (PXR) activation by small molecules, qHTS assay (AID 1346985); conditions: DPX-2 HepG2 CYP3A4-luciferase, 24 h; series mostly up to 38.3 µM; also: nearly all actives have a fitted effect of over 40% in size; also: potency is read from the fitted curve at half-maximal effect; as to activation: % is scaled to controls: 0 for no effect and ±100 for the full control effect
# Outline: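 DPX-2 cells (HepG2 co-transfected with a PXR response element and a CYP3A4-promoter luciferase construct) were seeded at 2,000 per well, rested 5 hr at 37C, then exposed to DMSO-dissolved compounds for 24 hr. Activation was read as luciferase luminescence.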
# [3] = molecular target: Cytochrome P450 2C9 (Homo sapiens) (UniProt P11712); test: Cytochrome P450 Family 2 Subfamily C Member 9 (CYP2C9) small molecule antagonists: luciferase reporter qHTS assay (AID 1671198); conditions: P450-Glo CYP2C9 enzyme assay, luciferin luminescence; series mostly up to 115 µM; also: nearly all actives have a fitted effect of over 50% in size; also: potency is read from the fitted curve at half-maximal effect
# Outline: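 Enzyme-substrate mix preincubated with compound 10 min at room temperature; reaction started with NADPH regeneration solution, 1 h 37C. Luminescent luciferin product read after 20 min detection reagent.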
# [4] = molecular target: Cytochrome P450 1A2 (Homo sapiens) (UniProt P05177); test: Cytochrome P450 Family 1 Subfamily A Member 2 (CYP1A2) small molecule antagonists: luciferase reporter qHTS assay (AID 1671199); conditions: P450-Glo CYP1A2 enzyme, luciferin luminescence, 1 h; series mostly up to 115 µM; also: potency is read from the fitted curve at half-maximal effect; nearly all actives have a fitted effect of over 50% in size
# Outline: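 P450-Glo CYP1A2, 1536-well qHTS: enzyme/proluciferin substrate + cpd (DMSO), 10 min RT; NADPH regen, 1 h RT; detection reagent, 20 min; luminescence, RLU.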
# [5] = molecular target: Voltage-gated inwardly rectifying potassium channel KCNH2 (Homo sapiens) (UniProt Q12809); test: Human Ether-a-go-go-Related Gene (hERG) channel small molecule antagonists: fluorescence cell-based qHTS assay (AID 1671200); conditions: hERG-U2OS cells, FluxOR thallium flux fluorescence; series mostly up to 76.8 µM; also: nearly all actives have a fitted effect of over 50% in size; also: potency is read from the fitted curve at half-maximal effect
# Outline: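 Quantitative HTS in hERG-U2OS cells: thallium entry through the channel reports activity, read as continuous 480/540 nm fluorescence over 2 min after stimulus addition.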
# [6] = molecular target: Cytochrome P450 3A4 (Homo sapiens) (UniProt P08684); test: Cytochrome P450 Family 3 Subfamily A Member 4 (CYP3A4) small molecule antagonists: luciferase reporter qHTS assay (AID 1671201); conditions: P450-Glo CYP3A4 enzyme, luciferin luminescence, 1 h; series mostly up to 115 µM; also: nearly all actives have a fitted effect of over 50% in size; also: potency is read from the fitted curve at half-maximal effect
# Outline: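 Inhibition of CYP3A4 is measured as loss of light: the enzyme converts a proluciferin substrate to luciferin, detected luminescently. Reaction ran 1 h at room temperature with NADPH regeneration after a 10 min compound preincubation.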
# [7] = molecular target: Cytochrome P450 2D6 (Homo sapiens) (UniProt P10635); test: Cytochrome P450 Family 2 Subfamily D Member 6 (CYP2D6) small molecule antagonists: luciferase reporter qHTS assay (AID 1671196); conditions: P450-Glo CYP2D6 enzyme assay, luciferin luminescence, 1 h; series mostly up to 115 µM
# Outline: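 Read-out is luminescence from luciferin formed by CYP2D6 turnover of a proluciferin substrate, recorded as relative luminescence units. Reactions ran 1 h at room temperature after NADPH regeneration solution was added.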
# [8] = molecular target: Cytochrome P450 2C19 (Homo sapiens) (UniProt P33261); test: Cytochrome P450 Family 2 Subfamily C Member 19 (CYP2C19) small molecule antagonists: luciferase reporter qHTS assay (AID 1671197); conditions: P450-Glo CYP2C19 enzyme, luciferin luminescence, 1 h; series mostly up to 115 µM; also: potency is read from the fitted curve at half-maximal effect; nearly all actives have a fitted effect of over 65% in size
# Outline: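 CYP2C19 P450-Glo, 1536-well qHTS. Cpd + enzyme/proluciferin substrate 10 min RT; + NADPH regen, 37C 1 h; stop with luciferin detection reagent, 20 min RT, luminescence (RLU). Pos ctrl ketoconazole.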
# [9] = molecular target: Nuclear receptor subfamily 1 group I member 2 (Homo sapiens) (UniProt O75469); test: CYP3A4 induction through human pregnane X receptor (PXR) by small molecules, qHTS assay (AID 1346984); conditions: DPX-2 HepG2 PXR, CYP3A4-luciferin luminescence, 24 h; series mostly up to 46.1 µM; also: % is scaled to controls: 0 for no effect and ±100 for the full control effect; nearly all actives have a fitted effect of over 40% in size
# Outline: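 Luminescence readout: luciferase signal after One-Glo (30 min, room temperature), following 3 h at 37C with 3uM final Luciferin-IPA P450 substrate. Cells were DPX-2 (HepG2, PXR/CYP3A4-luc co-transfected) dosed for 24 h.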
# Chain of Voltage-gated inwardly rectifying potassium channel KCNH2 (Homo sapiens) (Q12809 whole entry, looked up): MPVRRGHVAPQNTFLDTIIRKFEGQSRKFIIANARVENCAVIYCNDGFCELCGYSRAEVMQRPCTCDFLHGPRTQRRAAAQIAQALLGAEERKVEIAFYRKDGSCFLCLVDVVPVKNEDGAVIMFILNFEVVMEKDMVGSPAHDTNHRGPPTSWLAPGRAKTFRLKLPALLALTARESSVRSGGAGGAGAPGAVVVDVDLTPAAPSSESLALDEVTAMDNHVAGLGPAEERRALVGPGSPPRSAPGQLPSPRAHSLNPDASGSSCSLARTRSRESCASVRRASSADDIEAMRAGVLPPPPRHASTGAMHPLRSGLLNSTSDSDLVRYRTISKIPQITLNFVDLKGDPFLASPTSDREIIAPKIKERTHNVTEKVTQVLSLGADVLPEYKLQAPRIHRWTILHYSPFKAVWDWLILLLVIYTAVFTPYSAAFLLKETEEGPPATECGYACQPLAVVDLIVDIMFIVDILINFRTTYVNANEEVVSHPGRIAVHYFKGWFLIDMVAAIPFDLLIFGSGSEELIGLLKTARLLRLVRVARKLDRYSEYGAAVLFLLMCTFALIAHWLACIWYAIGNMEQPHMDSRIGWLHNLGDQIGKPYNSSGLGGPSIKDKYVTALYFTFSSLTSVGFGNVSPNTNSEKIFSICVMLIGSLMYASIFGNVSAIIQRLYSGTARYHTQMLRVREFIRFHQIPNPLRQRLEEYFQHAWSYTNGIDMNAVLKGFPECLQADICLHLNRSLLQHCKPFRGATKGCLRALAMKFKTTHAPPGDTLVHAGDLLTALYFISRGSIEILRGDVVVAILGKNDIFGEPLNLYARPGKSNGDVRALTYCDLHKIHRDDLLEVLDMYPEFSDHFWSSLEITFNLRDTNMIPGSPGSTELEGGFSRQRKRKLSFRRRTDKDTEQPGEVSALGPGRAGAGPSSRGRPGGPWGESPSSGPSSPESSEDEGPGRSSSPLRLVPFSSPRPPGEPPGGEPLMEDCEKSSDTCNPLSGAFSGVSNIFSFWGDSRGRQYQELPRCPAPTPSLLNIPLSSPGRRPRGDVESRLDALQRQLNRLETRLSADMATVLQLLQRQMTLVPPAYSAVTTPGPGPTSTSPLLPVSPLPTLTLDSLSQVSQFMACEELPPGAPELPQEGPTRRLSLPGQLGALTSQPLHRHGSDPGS
# Chain of Nuclear receptor subfamily 1 group I member 2 (Rattus norvegicus) (Q9R1A7 whole entry, looked up): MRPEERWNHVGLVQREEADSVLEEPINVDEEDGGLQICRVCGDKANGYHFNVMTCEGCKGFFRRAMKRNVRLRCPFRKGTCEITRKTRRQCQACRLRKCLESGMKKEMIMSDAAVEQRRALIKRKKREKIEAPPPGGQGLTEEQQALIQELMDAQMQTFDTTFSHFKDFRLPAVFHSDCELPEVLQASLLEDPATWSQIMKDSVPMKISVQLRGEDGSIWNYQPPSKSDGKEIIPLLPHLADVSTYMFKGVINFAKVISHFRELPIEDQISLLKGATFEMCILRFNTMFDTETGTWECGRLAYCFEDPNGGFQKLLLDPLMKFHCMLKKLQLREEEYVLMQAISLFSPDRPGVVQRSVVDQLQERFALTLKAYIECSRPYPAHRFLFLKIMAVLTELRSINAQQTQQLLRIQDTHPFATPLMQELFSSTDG
# Chain of Cytochrome P450 1A2 (Homo sapiens) (P05177 whole entry, looked up): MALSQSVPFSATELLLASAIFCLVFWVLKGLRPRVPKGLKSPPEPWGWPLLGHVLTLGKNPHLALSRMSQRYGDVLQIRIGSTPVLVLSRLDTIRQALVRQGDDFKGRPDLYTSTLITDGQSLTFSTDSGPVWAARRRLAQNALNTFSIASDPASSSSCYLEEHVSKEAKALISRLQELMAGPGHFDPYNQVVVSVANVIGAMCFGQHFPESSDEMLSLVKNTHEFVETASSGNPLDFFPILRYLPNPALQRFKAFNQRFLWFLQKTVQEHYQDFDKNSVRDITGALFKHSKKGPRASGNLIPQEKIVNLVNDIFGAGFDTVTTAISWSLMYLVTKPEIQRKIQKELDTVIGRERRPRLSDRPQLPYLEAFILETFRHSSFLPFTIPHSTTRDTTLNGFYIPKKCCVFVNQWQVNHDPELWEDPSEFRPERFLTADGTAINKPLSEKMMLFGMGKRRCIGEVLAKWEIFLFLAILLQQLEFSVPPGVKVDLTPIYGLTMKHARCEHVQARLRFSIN
# Chain of Cytochrome P450 2C9 (Homo sapiens) (P11712 whole entry, looked up): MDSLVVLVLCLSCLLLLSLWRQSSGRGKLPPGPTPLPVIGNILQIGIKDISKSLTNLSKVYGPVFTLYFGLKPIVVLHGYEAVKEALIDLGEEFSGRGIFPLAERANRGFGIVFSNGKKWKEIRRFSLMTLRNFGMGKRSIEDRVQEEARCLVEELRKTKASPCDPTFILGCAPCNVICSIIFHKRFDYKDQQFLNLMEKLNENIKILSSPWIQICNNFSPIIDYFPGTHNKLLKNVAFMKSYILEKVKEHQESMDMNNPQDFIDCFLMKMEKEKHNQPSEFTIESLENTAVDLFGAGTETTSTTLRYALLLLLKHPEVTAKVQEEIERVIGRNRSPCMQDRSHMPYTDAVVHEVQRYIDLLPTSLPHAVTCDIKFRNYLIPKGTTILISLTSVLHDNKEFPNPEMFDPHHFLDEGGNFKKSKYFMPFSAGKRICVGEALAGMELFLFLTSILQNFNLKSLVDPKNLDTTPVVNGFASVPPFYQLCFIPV
# Chain of Cytochrome P450 3A4 (Homo sapiens) (P08684 whole entry, looked up): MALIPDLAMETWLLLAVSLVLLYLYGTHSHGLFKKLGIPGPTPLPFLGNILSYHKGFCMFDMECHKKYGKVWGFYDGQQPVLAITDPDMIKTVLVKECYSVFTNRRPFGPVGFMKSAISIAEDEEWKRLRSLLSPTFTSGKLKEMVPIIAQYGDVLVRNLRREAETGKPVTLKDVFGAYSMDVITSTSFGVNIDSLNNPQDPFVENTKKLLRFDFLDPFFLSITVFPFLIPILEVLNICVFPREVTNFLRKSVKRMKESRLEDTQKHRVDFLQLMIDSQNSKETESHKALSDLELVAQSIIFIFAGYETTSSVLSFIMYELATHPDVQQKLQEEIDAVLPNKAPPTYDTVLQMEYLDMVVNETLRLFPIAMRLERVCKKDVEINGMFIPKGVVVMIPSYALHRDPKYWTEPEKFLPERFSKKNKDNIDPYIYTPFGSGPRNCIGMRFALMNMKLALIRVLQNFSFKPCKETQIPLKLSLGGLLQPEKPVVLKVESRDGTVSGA
# Chain of Cytochrome P450 2C19 (Homo sapiens) (P33261 whole entry, looked up): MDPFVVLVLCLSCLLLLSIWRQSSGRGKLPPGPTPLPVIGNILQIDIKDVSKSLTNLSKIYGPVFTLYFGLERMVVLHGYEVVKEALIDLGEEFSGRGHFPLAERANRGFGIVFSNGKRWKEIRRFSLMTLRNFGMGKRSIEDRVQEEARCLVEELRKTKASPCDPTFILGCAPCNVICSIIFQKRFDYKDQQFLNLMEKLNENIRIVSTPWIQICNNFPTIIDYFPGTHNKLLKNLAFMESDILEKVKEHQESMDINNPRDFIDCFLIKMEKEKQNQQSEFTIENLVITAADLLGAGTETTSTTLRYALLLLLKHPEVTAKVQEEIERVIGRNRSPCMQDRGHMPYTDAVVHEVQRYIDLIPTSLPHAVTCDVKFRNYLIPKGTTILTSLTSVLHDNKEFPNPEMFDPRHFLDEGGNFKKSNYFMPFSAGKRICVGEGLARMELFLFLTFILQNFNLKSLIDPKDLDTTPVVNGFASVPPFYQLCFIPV
# Chain of Cytochrome P450 2D6 (Homo sapiens) (P10635 whole entry, looked up): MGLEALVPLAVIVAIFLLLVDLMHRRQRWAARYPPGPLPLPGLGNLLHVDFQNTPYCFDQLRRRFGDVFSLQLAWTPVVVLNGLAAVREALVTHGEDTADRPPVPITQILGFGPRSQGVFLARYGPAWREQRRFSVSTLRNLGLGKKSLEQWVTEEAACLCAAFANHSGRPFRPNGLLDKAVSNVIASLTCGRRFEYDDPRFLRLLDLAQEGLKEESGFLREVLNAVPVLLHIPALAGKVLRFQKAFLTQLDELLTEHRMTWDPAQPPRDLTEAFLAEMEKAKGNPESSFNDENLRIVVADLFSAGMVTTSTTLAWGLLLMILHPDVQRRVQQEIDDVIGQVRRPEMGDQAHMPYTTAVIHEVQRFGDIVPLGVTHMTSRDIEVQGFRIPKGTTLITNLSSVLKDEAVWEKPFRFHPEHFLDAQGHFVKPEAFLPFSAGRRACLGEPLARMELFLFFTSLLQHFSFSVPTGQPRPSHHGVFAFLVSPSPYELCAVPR
smiles,measurement,setting,value
CC1CCCC(C)N1NC(=O)c1ccc(Cl)c(S(N)(=O)=O)c1 (configuration not stated),max activation,[1],-4.09%
same,Potency,[2],inactive
N#Cc1c(N(CC(=O)O)CC(=O)O)sc(C(=O)O)c1CC(=O)O,max activation,[1],-5.61%
same,Potency,[2],inactive
O=C1OC(=O)c2cc(-c3ccc4c(c3)C(=O)OC4=O)ccc21,Potency,[3],inactive
same,Potency,[4],35.6 µM (active)
same,Potency,[5],inactive
same,Potency,[6],inactive
Cc1c(O)c(=O)ccn1C,max activation,[1],-3.64%
same,Potency,[2],inactive
CN1CCN(CCCN2c3ccccc3Sc3ccc(C(F)(F)F)cc32)CC1,max activation,[1],-11.2%
same,Potency,[5],2.68 µM (active)
COc1cccc(-c2ccc(/C=C\CN3CCCCCC3)cc2Cl)c1,Potency,[7],2.51 µM (active)
same,Potency,[8],44.6 µM (active)
same,Potency,[3],35.4 µM (active)
same,Potency,[4],56.1 µM (active)
same,Potency,[5],1.22 µM (active)
same,Potency,[6],inactive
CC(C)C[C@@H]1NC(=O)[C@H](CCCN)NC(=O)[C@H](C(C)C)NC(=O)[C@@H]2CCCN2C(=O)[C@@H](Cc2ccccc2)NC(=O)[C@H](CC(C)C)NC(=O)[C@H](CCCN)NC(=O)[C@H](C(C)C)NC(=O)[C@@H]2CCCN2C(=O)[C@@H](Cc2ccccc2)NC1=O (cyclo(V[Orn]L[dF]PV[Orn]L[dF]P)),max activation,[1],-16.3%
same,Potency,[9],inactive
same,Potency,[2],inactive
Cc1ncc(C[n+]2csc(CCOP(=O)(O)O)c2C)c(N)n1,max activation,[1],-1.3%
same,Potency,[2],inactive
Nc1cccnc1N,Potency,[3],inactive
same,Potency,[5],inactive
same,Potency,[6],inactive
c1ccc(-n2cnnn2)cc1,max activation,[1],-5.33%
same,Potency,[2],inactive
CN[C@H](CC(C)C)C(=O)N[C@H]1C(=O)N[C@@H](CC(N)=O)C(=O)N[C@H]2C(=O)N[C@H]3C(=O)N[C@H](C(=O)N[C@@H](C(=O)O)c4cc(O)cc(O)c4-c4cc3ccc4O)[C@H](O)c3ccc(c(Cl)c3)Oc3cc2cc(c3O[C@@H]2O[C@H](CO)[C@@H](O)[C@H](O)[C@H]2O[C@H]2C[C@](C)(N)C(O)[C@H](C)O2)Oc2ccc(cc2Cl)[C@H]1O (some centres not stated),max activation,[1],-3.51%
same,Potency,[2],inactive
C=C1[C@H](CO)[C@@H](O)C[C@@H]1n1cnc2c(=O)[nH]c(N)nc21,max activation,[1],-2.99%
same,Potency,[2],inactive
O=C(O)c1cc(O)c2c(c1)[C@H]([C@H]1c3cc(C(=O)O)cc(O)c3C(=O)c3c(O[C@@H]4O[C@H](CO)[C@@H](O)[C@H](O)[C@H]4O)cccc31)c1cccc(O[C@@H]3O[C@H](CO)[C@@H](O)[C@H](O)[C@H]3O)c1C2=O,max activation,[1],-0.0362%
same,Potency,[2],inactive
CCOc1ccc(NC(=S)Nc2ccc(OCC)cc2)cc1,max activation,[1],-1.61%
same,Potency,[2],inactive
C[C@@H]1C(=O)NC2=Nc3cccc(Cl)c3CN21,max activation,[1],3.73%
same,Potency,[2],inactive
CC(C)(COP(=O)(O)OP(=O)(O)OC[C@H]1O[C@@H](n2cnc3c(N)ncnc32)[C@H](O)[C@@H]1OP(=O)(O)O)C(O)C(=O)NCCC(=O)NCCS (some centres not stated),max activation,[1],0.513%
same,Potency,[9],inactive
same,Potency,[2],inactive
CCN(CC)CC#CCOC(=O)C(O)(c1ccccc1)C1CCCCC1 (configuration not stated),max activation,[1],13%
same,Potency,[2],17.8 µM (active)
CCCCC[C@H](O)/C=C/[C@@H]1[C@@H](C/C=C\CCCC(=O)O)[C@@H](O)C[C@H]1O,max activation,[1],-3.99% and -0.657%
same,Potency,[2],inactive
CC(C)[N+]1(C)[C@@H]2CC[C@H]1CC(OC(=O)C(CO)c1ccccc1)C2 (some centres not stated),max activation,[1],-2.6%
same,Potency,[2],inactive
CNCC(=O)N[C@@H](CCCN=C(N)N)C(=O)N[C@H](C(=O)N[C@@H](Cc1ccc(O)cc1)C(=O)N[C@H](C(=O)N[C@@H](Cc1cnc[nH]1)C(=O)N1CCC[C@H]1C(=O)N[C@@H](C)C(=O)O)C(C)C)C(C)C,max activation,[1],-0.307%
same,Potency,[2],inactive
CCCCCCCCCC(=O)NO,max activation,[1],-0.53%
same,Potency,[2],inactive
CCOC(=O)Cc1ccc(-c2ccccc2)cc1,max activation,[1],-3.15%
same,Potency,[2],inactive
CC[C@H]1OC(=O)C[C@@H](O)[C@H](C)[C@@H](O[C@@H]2O[C@H](C)[C@@H](O[C@H]3C[C@@](C)(O)[C@@H](O)[C@H](C)O3)[C@H](N(C)C)[C@H]2O)[C@@H](CC=O)C[C@@H](C)C(=O)/C=C/C(C)=C/[C@@H]1CO[C@@H]1O[C@H](C)[C@@H](O)[C@@H](OC)[C@H]1OC,max activation,[1],0.133%
same,Potency,[2],inactive
Cc1cccc(C)c1NC(=O)C1CCCCN1C (configuration not stated),max activation,[1],-1.93%
same,Potency,[2],inactive
CC/C=C\C/C=C\C/C=C\CCCCCCCC(=O)OC,Potency,[8],56.4 µM (active)
same,Potency,[3],28.3 µM (active)
same,Potency,[4],63.3 µM (active)
same,Potency,[5],inactive
same,Potency,[6],20 µM (active)
